An excerpt weighted towards active compounds, which were near 5.2% of everything screened.
rTrxR1 inhibitor: inhibitors of rat thioredoxin reductase 1. AID 588453. Potency, µM (doses to about 114 µM), most hits filed as inhibitors. 390,000 compounds, 1% hits. recombinant rTrxR1, NADPH fluorescence consumption, selenite substrate; also: nearly all actives have a fitted effect of over 65% in size
Target sequence (O89049 whole entry, looked up): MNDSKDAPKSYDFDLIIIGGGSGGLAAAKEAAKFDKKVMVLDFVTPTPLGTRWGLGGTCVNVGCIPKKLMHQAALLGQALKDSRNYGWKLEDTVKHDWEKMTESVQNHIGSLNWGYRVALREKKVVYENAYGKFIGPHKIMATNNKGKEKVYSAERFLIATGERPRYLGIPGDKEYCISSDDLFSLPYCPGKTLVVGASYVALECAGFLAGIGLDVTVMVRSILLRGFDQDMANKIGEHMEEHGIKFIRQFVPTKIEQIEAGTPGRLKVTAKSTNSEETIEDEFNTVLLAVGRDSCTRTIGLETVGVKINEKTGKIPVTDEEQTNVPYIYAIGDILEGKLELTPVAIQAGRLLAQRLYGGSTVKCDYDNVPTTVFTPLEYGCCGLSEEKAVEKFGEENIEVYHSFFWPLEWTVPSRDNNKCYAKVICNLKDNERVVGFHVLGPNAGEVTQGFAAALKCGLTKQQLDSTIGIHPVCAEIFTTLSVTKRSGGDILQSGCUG
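Rat TrxR1 (90 nM in the dispensed reagent) was pre-reduced with 400 uM NADPH for 5 min at room temperature, then incubated with compound for 15 min. After 400 uM selenite was added, NADPH fluorescence (Ex 340/Em 450 nm) was followed for 8 min.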
TrxR1 substrate: substrates of rat thioredoxin reductase 1; purified TrxR1 substrate turnover, NADPH consumption readout; AID 588456; Potency, µM (series often up to 114 µM); 390,000 compounds, 0.01% hits; O89049; also: nearly all actives have a fitted effect of over 50% in size
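Rat TrxR1, dispensed at 90 nM, was prereduced with 400 uM NADPH (final) for 5 min at ~22 deg C, then incubated with compound 15 min before 400 uM selenite. A first-read NADPH fluorescence drop versus no-compound background flagged substrates.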
VDR inhibitor: inhibitors of human vitamin D receptor | VDR-SRC2-3 peptide fluorescence polarization, 2 h | AID 504847 | Potency, µM, most hits filed as inhibitors | 400,000 compounds, 0.93% hits | P11473
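Compounds are added to VDR with labelled SRC2-3 coactivator peptide and held 2 h at room temperature. Inhibition of the VDR–peptide interaction is then read as a change in fluorescence polarization.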
IDH1 R132H inh: blocks human mutant IDH1 R132H enzyme | O75874 | Potency, µM (top dose mostly 76.6 µM), most hits filed as inhibitors | IDH1-R132H enzyme, NADPH consumption, diaphorase/resazurin fluorescence | 390,000 compounds, 0.093% hits; also: nearly all actives have a fitted effect of over 65% in size
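IDH1-R132H (0.5 ug/mL dispensed) in pH 7.5 Tris buffer was preincubated 30 min with compound, then given a substrate mix of 0.016 mM NADPH and 2 mM alpha-KG for 80 min at room temperature; remaining NADPH was read by diaphorase/resazurin fluorescence.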
Sfp PPTase inh: Sfp phosphopantetheinyl transferase inhibition; Q9F4F7; Biochemical Sfp PPTase activity, qHTS; Potency, µM, actives largely listed as inhibitors; 310,000 compounds, 3.5% hits; AID 1490;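 also: the enzyme is Sfp with the accession as filed and its product quenches rhodamine fluorescence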
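Fluorescence-quenching assay: 15 nM Sfp-PPTase preincubated 15 min at room temperature with compound, then 5 uM rhodamine-CoA and 12.5 uM BHQ-2-labelled YbbR peptide added. Fluorescence (ex 525/em 598 nm) read at start and after 30 min; difference gives rate.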
PLK1 PBD inh: blocks phosphopeptide binding to human PLK1 polo-box domain | P53350 | Plk1 PBD binding of FITC phosphopeptide, fluorescence polarization | Potency, µM, actives largely listed as inhibitors | 360,000 compounds, 2.8% hits | AID 720504; also: series mostly up to about 57 µM; nearly all actives have a fitted effect of over 65% in size
A number is an active result; i = inactive; ? = inconclusive; nt = no result given; [ ] = remark or other dose. Calls follow the shape of the dose curve; as a rule, active = well fitted curve in the direction sought with a large enough effect; inconclusive = small, poorly fitted or top-dose-only effect, or another doubt; inactive = no such curve, though single readings can be large; an effect the other way counts as inactive or inconclusive.

SMILES | rTrxR1 inhibitor | TrxR1 substrate | VDR inhibitor | IDH1 R132H inh | Sfp PPTase inh | PLK1 PBD inh
Cc1c(NC2=C(Cl)C(=O)N(c3ccccc3Cl)C2=O)c(=O)n(-c2ccccc2)n1C | 20µM | i | i | i | 50µM | ?
O=C(NC1CCN(C(=S)NCc2ccco2)CC1)NC12CC3CC(CC(C3)C1)C2 | i | i | i | i | ? | 30µM
COc1cc2c(cc1NC(=O)c1ccccc1-c1ccccc1C(=O)O)-c1ccccc1C2 | nt | nt | nt | i | nt | 42µM
CCC(=C(c1ccc(OC)cc1)c1ccc(OC)cc1)c1cn(CC(O)CN2CCN(C)CC2)c2ccccc12 (configuration not stated) | i | i | i | i | 50µM | i
CC1(C)CC(=O)C(C(C2=C(O)CC(C)(C)CC2=O)c2cccc(O)c2)C(=O)C1 (configuration not stated) | i | i | i | i | 22µM | ?
CC(=O)OC1C(=O)N(Cc2ccccc2)C1c1ccc(C)cc1 (configuration not stated) | i | i | i | i | nt | 27µM
Cc1cc(C)cc(C(=O)NN2CCOCC2)c1 | i | i | i | i | i | i
Cc1ccccc1C1CC(=O)Oc2ccc(O)cc21 (configuration not stated) | nt | nt | ? | nt | 126µM | nt
O=C1OC(c2ccccc2)=C/C1=C/N1CCOCC1 | ? | i | i | i | 20µM | i
Oc1ccc(C2CNCCc3c2cc(O)c(O)c3Cl)cc1 (configuration not stated) | ? | i | i | i | 40µM | i
Nc1ccc(-n2nc3ccccc3n2)cc1 | i | i | i | i | nt | i
COC(=O)[C@@H]1C[C@@]2(O)[C@H](O)[C@H](O)[C@H](O)C[C@H]2N1Cc1ccc(N2CCN(C)CC2)cc1 | nt | nt | nt | nt | i | nt
COc1ccccc1N1CCN(C(=O)c2cc(-c3ccccc3)on2)CC1 | i | i | i | i | i | i
CC(=O)N1CCN(C(=S)c2ccc(Cl)cc2)CC1 | i | i | i | i | 7.1µM | 21µM
CCOC(=O)C1(C(C)C)Oc2ccccc2C(c2ccc(OC)cc2)=C1C(=O)OC (configuration not stated) | nt | nt | i | nt | ? | nt
C/C(CCN1CCCc2nc(C)c(C)cc21)=N\O[C@@H](C)CN1CCCCc2nc(C)c(C)cc21 | nt | nt | nt | nt | i | nt
C=CCn1c(SCC(=O)NCc2ccc3c(c2)OCO3)nc2scc(-c3ccccc3)c2c1=O | i | i | i | i | ? | i
CC(C)Nc1nc(NC(C)C)nc(OCCOC(=O)c2ccccc2)n1 | i | i | i | i | i | i
Cc1ccc(NC(=O)c2cc(N3C(=O)C=CC3=O)ccc2Cl)cc1C | 3.2µM | i | 35µM | i | 14µM | 5.3µM
CO/N=C(/C(=O)NC1C(=O)N2C(C(=O)O)=C(COC(N)=O)CSC12)c1ccco1 (configuration not stated) | nt | nt | i | nt | i | nt
Cn1cc([C@]2(O)C(=O)Nc3ccc(Br)cc32)c2ccccc21 | nt | nt | nt | nt | nt | i
COc1ccc(-n2c(Cc3cccn3C)nnc2SCC(=O)Nc2ccc(C)cc2C)cc1 | i | i | ? | i | i | 27µM
COc1ccc(C2=CC3=C(Br)C(=O)C(C)(OC(=O)C4CCCC4)C(=O)C3=CO2)cc1 (configuration not stated) | ? | i | ? | i | i | 24µM
O=C(C[n+]1ccncc1)c1ccc(Br)cc1 | i | i | nt | nt | nt | nt
Brc1ccc(-c2ccc(CNCc3ccccn3)o2)cc1 | i | i | i | i | i | i
SMILES | rTrxR1 inhibitor | TrxR1 substrate | VDR inhibitor | IDH1 R132H inh | Sfp PPTase inh | PLK1 PBD inh
CN1CCN(C(=O)c2ccc3c(c2)N(Cc2ccc(F)cc2)C(=O)c2ccccc2S3(=O)=O)CC1 | i | i | i | i | nt | nt
CCN(CC)S(=O)(=O)c1ccc(Cl)c(NC(=O)c2ccccc2C)c1 | i | i | i | i | i | 21µM
COc1ccc(-n2c(=S)[nH]c3ccccc3c2=S)cc1 | i | i | i | i | i | i
O=C(NNS(=O)(=O)c1ccc([N+](=O)[O-])cc1)C(=O)Nc1cccc(C(=O)O)c1 | i | i | i | i | 40µM | ?
NS(=O)(=O)c1ccc(N=C2C(=O)Nc3ccccc32)cc1 | i | i | i | i | i | i
Cc1ccc(S(=O)(=O)Nc2nnc(C(C)(C)C)s2)cc1 | i | i | i | i | i | 24µM
CCOC(=O)c1cccc(NC(=O)NCc2ccc3c(c2)CCN3C(=O)CC)c1 | i | i | i | i | nt | nt
CCOC(=O)c1c(C(F)(F)F)cc(-c2ccc(F)cc2)nc1C | i | i | i | i | i | i
Cc1cc(C)c(S(=O)(=O)NCCc2sc(-c3cccnc3)nc2C)c(C)c1 | i | i | i | i | nt | nt
COc1ccc(CNC(=O)NCc2ccc(OC)c(OC)c2)cc1OC | i | i | i | i | i | i
CN1/C(=C\C(=S)Nc2ccccc2)C(C)(C)c2ccccc21 | ? | i | ? | i | 31.6µM | i
O=C(CCc1ccccc1)Nc1cccnc1 | i | i | i | i | i | i
NS(=O)(=O)c1ccc(NC(=S)NC(=O)C2CCCCC2)cc1 | ? | i | i | i | i | i
COCCNC(=O)C(=O)Nc1cccc(Br)c1 | i | i | i | i | i | i
CCOC(=O)c1ccc(NC(=O)c2c(-c3c(F)cccc3Cl)noc2C)cc1 | i | i | i | i | nt | nt
Cc1ccc(CC2CC(=O)N(Cc3ccco3)C2=O)cc1 (configuration not stated) | ? | i | ? | i | 35µM | i
COc1ccc(OC)c(C2CC(=O)NC(SC)=C2C#N)c1 (configuration not stated) | i | i | i | i | i | i
Cc1ccc(S(=O)(=O)CC(=O)c2ccc([N+](=O)[O-])cc2)cc1 | ? | i | i | i | i | i
